Measurements reported in PubChem BioAssay AID488890 (Southern Research Specialized Biocontainment Screening …, 2010).
Among all 320,000 compounds or so, about 1,300 (0.41%) were called active. About 3% were inconclusive and are not listed. The rule behind the calls is not given here. The list is a sample of the results. Results with a measured potency or affinity are listed apart.

Assay: growth inhibition of non-replicating M. tuberculosis (AID 488890);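 note: plate controls were DMSO cells for no effect and high antibiotic wells for full effect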
Conditions: Mycobacterium tuberculosis non-replicating, at 25 µM, stronger effect = higher value

SMILES	inhibition
NC(=O)C1CCN(C(=O)c2ccc(-c3ccccc3Cl)o2)CC1	-8.98%
CC(=O)N1CCN(C(=O)c2ccc(-c3ccccc3Cl)o2)CC1	5.06%
CC(C)OP(=O)(OC(C)C)C(Nc1ccccn1)c1ccc(F)cc1 (configuration not stated)	-0.14%
O=C(Cn1cnc2c(nnn2Cc2ccc(Cl)cc2)c1=O)OCc1ccccc1	-1.54%
O=C(Nc1nccs1)C(Cl)(Cl)Cl	5.95%
Cc1cc(C)c2ccc(N)nc2c1O	41.3%
Cc1cc(C)c2ccc(C(=O)O)nc2c1O	15.6%
CC(=N/O)/C(C)=N\NC(=O)c1ccccn1	33%
O=C(Nc1ncccn1)c1ccc([N+](=O)[O-])cc1	34%
O=C(Nc1ccccn1)c1ccco1	2.01%
Cc1cccnc1NC(=O)c1ccc([N+](=O)[O-])o1	70.2%
O=C(NNC(=O)c1ccc([N+](=O)[O-])o1)c1ccccc1	70%
O=C1CN(C(=O)CSc2nnnn2-c2ccc(Cl)cc2)c2ccccc2N1	20.5%
CC(OC(=O)C1CCN(S(=O)(=O)c2ccc(Cl)cc2)CC1)C(=O)NC1CCCCC1C (configuration not stated)	17.7%
COc1ccc(-c2sc3ccc(N4CCOCC4)cc3c2C#Cc2ccsc2)cc1	36.8%
COc1cccc(C2C(C(=O)OC(C)C)=C(C)N=c3s/c(=C\c4ccc(C(=O)O)cc4)c(=O)n32)c1 (configuration not stated)	-6.22%
COc1ccc(NC(=S)N2CCNC(=O)C2CC(=O)Nc2cccc(Cl)c2C)cc1 (configuration not stated)	51.6%
CC(=O)N(C)c1ccc(N=Nc2c(C)[nH]n(C(N)=S)c2=O)cc1	-34.4%
CCN(CC)S(=O)(=O)c1ccc(N=Nc2c(C)[nH]n(C(N)=S)c2=O)cc1	-7.96%
CC(=O)Nc1ccc(N=Nc2c(C)[nH]n(C(N)=S)c2=O)cc1	-7.76%
Cc1ccc([N+](=O)[O-])cc1N=Nc1c(C)[nH]n(C(N)=S)c1=O	-4.79%
O=C(Cn1nc(Cc2cccnc2)c2ccccc2c1=O)N1CCN(c2ccccn2)CC1	2.03%
Cc1ccccc1CNC(=O)C(=O)NCC1OCCCN1S(=O)(=O)c1ccc(F)cc1C (configuration not stated)	16.5%

SMILES	inhibition
Cc1cc(C)n2nc(SCC(=O)c3cc(C)n(-c4cc(C)on4)c3C)nc2n1	35.9%
NC(=O)NCC12CC3CC(CC(C3)C1)C2	-1.98%
CNC(=O)COc1ccc(S(=O)(=O)N2CCCC2)cc1	-27.9%
O=C(O)COc1ccc(S(=O)(=O)N2CCCC2)cc1	-9.2%
COc1cccc(-c2cn(-c3cccc(C(F)(F)F)c3)c(=S)[nH]2)c1	5.54%
Cc1cccc(OC(=O)c2cccnc2)c1	74.1%
COC(=O)c1ccc2nccnc2c1	-20.4%
CN(Cc1ccccc1)C(=O)c1ccc(NC(=O)c2ccccc2)cc1	-0.423%
Cn1c(-c2ccccc2)cc2ccccc21	-0.86%
CCOc1c(C(N)=O)cc([N+](=O)[O-])cc1[N+](=O)[O-]	7.1%
Cc1ccc(CNc2ccc([N+](=O)[O-])cc2C(N)=O)cc1	-0.61%
COc1ccc(CCNC(=O)c2cc3cc(F)ccc3nc2C)cc1OC	2.52%
O=C(O)CCCN=CC1=C(O)CNC1=O	2.02%
COc1ccccc1-c1coc2cc(OC(=O)N3CCOCC3)ccc2c1=O	17.2%
CCOc1ccccc1Oc1coc2cc(OCC(=O)O)ccc2c1=O	-6.12%
COc1ccccc1Oc1coc2cc(OCC(N)=O)ccc2c1=O	32.8%
COc1ccc(-c2oc3ccccc3c(=O)c2OCC(=O)O)cc1	6.78%
COc1ccc(-c2oc3ccccc3c(=O)c2OC(C)=O)cc1	64.7%
COc1ccccc1-c1coc2cc(OC(=O)/C=C/c3ccccc3)ccc2c1=O	33.4%
CCC(=O)NCCNc1ccc([N+](=O)[O-])cn1	-5.26%
Cc1onc(C(N)=O)c1C(=O)Nc1ncc(C(F)(F)F)cc1Cl	-30.8%
Cc1ccc(C(=O)N2CCN(c3ccccc3F)CC2)cc1NC1=NC2CS(=O)(=O)CC2S1 (configuration not stated)	-2.79%
CC(Cc1cccs1)NC(=O)c1cccs1 (configuration not stated)	75.3%

SMILES	inhibition
CC(Cc1cccs1)NC(=O)Nc1cccc(Cl)c1 (configuration not stated)	48.3%
CNc1ccc(C2(O)C(=O)c3ccccc3C2=O)cc1	50.8%
CCN(c1ccc(NC(=O)COC(=O)c2ccc(S(=O)(=O)N3CCCC3)cc2)cc1)C(C)C	11.1%
COC(=O)/C(=C1/Oc2ccc(C(C)(C)C)cc2S1)C(F)(F)F	32.3%
COC(=O)/C(=C1/Oc2ccc(C)cc2S1)C(F)(F)F	6.15%
CC(=O)c1cccc(NC(=O)CN(C)S(=O)(=O)c2ccccc2)c1	1.23%
CC[C@H](C)[C@H](NC(=O)[C@H](Cc1ccc(O)cc1)NC(=O)[C@@H](N)C(C)C)C(=O)N[C@@H](Cc1cnc[nH]1)C(=O)N1CCC[C@H]1C(=O)N[C@@H](Cc1ccccc1)C(=O)O	-4.04%
CN(C)S(=O)(=O)c1ccc(N2CCCC2)c(C(=O)NNC(=O)c2ccccc2)c1	37.4%
COc1cc(/C=N/Nc2nc(C)cc(C)n2)ccc1OC(=O)c1ccco1	23.8%
O=c1cc(-c2cccs2)oc2ccc(Cl)cc12	19.9%
O=c1oc(-c2cccs2)nc2ccc(Cl)cc12	79.1%
CC(NC(=O)CCNC(=O)c1ccco1)c1ccccc1 (configuration not stated)	-4.55%
CCCCCCC1CC(CC(=O)Nc2ccc([N+](=O)[O-])cc2)C(=O)O1 (configuration not stated)	46%
CCCCCC1CC(CC(=O)Nc2ccc([N+](=O)[O-])cc2)C(=O)O1 (configuration not stated)	29.9%
OCCCC1CCCN(Cc2cn[nH]c2-c2ccc(F)cc2F)C1 (configuration not stated)	-4.41%
COc1ccc(CC(=O)Nc2ccc(N3CCCCC3)cc2)cc1	10.3%
O=C(O)Cc1ccc(NC(=O)Nc2ccc3c(c2)OCO3)cc1	-6.44%
CC1=NN(Cc2cc(C(C)(C)C)c(O)c(C(C)(C)C)c2)C(=O)C1	-2.66%
OC1CCN(Cc2ccc3ccccc3c2)CC1	12.5%
CC(C)(C)c1cc(C(=S)N2CCN(CCO)CC2)cc(C(C)(C)C)c1O	19.5%
CC(C)(C)c1cc(CN2CCCCC2)cc(C(C)(C)C)c1O	16.6%
OC1CCN(Cc2cccc(Oc3ccccc3)c2)CC1	-6.53%
OCCN1CCN(Cc2ccc3ccccc3c2)CC1	0.76%

SMILES	inhibition
COCCCn1c(C)nnc1SCC(=O)NNC(=O)COc1ccc(Cl)cc1	0.75%
CSc1ccccc1C(=O)NCCSC(C)(C)C	-2.18%
COc1ccccc1NC(=O)COc1ccc(/C=N/NC(=O)CSCc2cc(C)cc(C)c2)cc1	8.98%
CN(C)c1ccc(C(=O)Nc2ccc(O)c3c(=O)cc(-c4ccccc4Cl)oc23)cc1	7.25%
O=C(Cn1cncn1)c1ccc(Cl)cc1	-4.45%
CC1=NN(C(=O)COc2ccccc2)C(O)(c2cccnc2)C1 (configuration not stated)	-18.8%
CCOC(=O)N1N=C(C)CC1(O)c1ccc(Cl)cc1 (configuration not stated)	-5.02%
CC1=NN(C(=O)Cc2ccccc2)C(O)(c2ccccc2)C1 (configuration not stated)	7.51%
CCC1=NN(C(=O)COc2ccccc2C)C(O)(c2ccncc2)C1 (configuration not stated)	-19%
COc1ccc(C(=O)Nc2ccc3nc(N4CCN(C)CC4)cc(C)c3c2)c(OC)c1	76%
CCc1nonc1NC(=O)c1oc2ccc(F)cc2c1C	-7.95%
CN1CCN(S(=O)(=O)c2ccc(NS(=O)(=O)c3ccccc3)cc2)CC1	2.91%
CC1CC(C)CN(C(=O)c2ccc(S(=O)(=O)N3CCCC3)cc2)C1 (configuration not stated)	62.4%
Cc1cc(C(F)(F)F)nc(SCC(=O)c2cccc([N+](=O)[O-])c2)n1	14.9%
O=C(COC(=O)c1ccc(Cl)c(S(=O)(=O)N2CCOCC2)c1)NCc1ccco1	-2.49%
O=C(Cc1ccc(-c2ccccc2)cc1)OCC(=O)N1CCCC1=O	16.6%
CSc1ccc(-c2sc(Nc3ccccc3)n[n+]2-c2ccc(F)cc2)cc1	20.5%
CN(C)c1ccc(-c2sc(Nc3ccccc3)n[n+]2-c2ccc(F)cc2)cc1	60.9%
Cc1cc(C(=O)NCCC2=CCCCC2)c(C)o1	15.7%
O=C(NCc1ccccn1)C1CCC(CNS(=O)(=O)c2cccc3nsnc23)CC1 (configuration not stated)	0.68%
O=C(Nc1ccccc1O)c1ccc(NS(=O)(=O)c2cccc3cccnc23)cc1	27.4%
Cc1ccc(/C=C(\NC(=O)c2ccccc2)C(=O)NC(Cc2ccccc2)C(=O)O)cc1 (configuration not stated)	-0.85%
CC(=O)Nc1ccccc1/C=C/c1ccc2c(C)ccc(O)c2n1	77.9%

SMILES	inhibition
Cc1ccc(O)c(CO)n1	1.36%
CN1CCCN(C(=O)c2ccc(Cl)cc2)CC1	-25.6%
Cc1sc2nc(CSc3ccc([N+](=O)[O-])c(C(F)(F)F)c3)[nH]c(=O)c2c1C	-14.8%
CCCC1(CCC)NC(=O)N(CC(=O)N2CCN(C(=O)c3ccco3)CC2)C1=O	0.73%
CNC(=O)COc1ccc(-c2nn(C)c(=O)c3ccccc23)cc1	-6.01%
Cn1nc(-c2ccc(OCC(N)=O)cc2)c2ccccc2c1=O	27.5%
CCN1CCN(c2nc(N)c([N+](=O)[O-])c(Nc3cccc(C)c3)n2)CC1	71.8%
CCOC(=O)CNC(=O)N1CCc2ccc(NC(=O)c3ccccc3OC)cc2C1	44.4%
CCN(C(=O)COC(=O)c1cccc(S(=O)(=O)N2CCOCC2)c1)C1CCS(=O)(=O)C1 (configuration not stated)	-11%
Cc1cccc2c(=O)cc(C(F)(F)F)[nH]c12	52.3%
O=c1cc(C(F)(F)F)[nH]c2ccccc12	-4.11%
O=C(O)CCCNS(=O)(=O)c1ccc(NCc2ccccc2)c(C(=O)O)c1	-9.34%
CCC1(O)CC(C(=O)OC)=NN1C(=O)c1ccccc1 (configuration not stated)	50.2%
O=C(c1ccccc1)N1N=C(c2ccccc2)CC1(O)C(F)(F)F (configuration not stated)	66.9%
CC1=NN(C(=O)CCc2ccccc2)C(O)(c2ccncc2)C1 (configuration not stated)	-17.3%
Nc1ccc(C(=O)N2N=C(c3ccccc3)CC2(O)C(F)(F)F)cc1 (configuration not stated)	18.4%
CCOC(=O)N1N=C(c2ccccc2)CC1(O)C(F)(F)F (configuration not stated)	-6.72%
COC(=O)C1=NN(C(=O)c2ccc(C)cc2)C(O)(c2ccc(Cl)cc2)C1 (configuration not stated)	68.2%
CC1=NN(C(=O)c2ccccc2Cl)C(O)(c2cccnc2)C1 (configuration not stated)	-11.1%
CC1=NN(C(=O)c2ccccc2Br)C(O)(c2cccnc2)C1 (configuration not stated)	1.25%
